Measurements taken from paper PMC12136788.
Positions count from the first letter of the chain named. Over roughly 5,800 sequences, “enrichment r” has its median near 0.68; the highest 2% begin near 11. The full list was thinned out, with the highest values kept by preference.

T1: UNK ZnF1-6 (called full-length) (human, UniProt Q9C0B0 30-357)
T1 sequence: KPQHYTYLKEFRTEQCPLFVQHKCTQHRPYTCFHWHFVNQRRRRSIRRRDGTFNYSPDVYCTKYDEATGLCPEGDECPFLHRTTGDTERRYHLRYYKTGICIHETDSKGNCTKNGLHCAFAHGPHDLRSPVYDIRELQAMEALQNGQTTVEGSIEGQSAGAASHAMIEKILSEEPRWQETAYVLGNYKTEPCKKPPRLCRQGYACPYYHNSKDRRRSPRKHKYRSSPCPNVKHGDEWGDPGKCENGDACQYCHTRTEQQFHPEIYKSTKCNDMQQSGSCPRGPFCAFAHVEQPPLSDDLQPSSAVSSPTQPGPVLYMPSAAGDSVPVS

B1: chr5:172042892:172042993:-|3pUTR|ENSG00000072786|msi1|FALSE|unique (ssRNA)
RNA: GGGAGUUCUACAGUCCGACGAUCGAUUCUCCCGCUUCAACCUUGAGUAGCUGGGACGACAGAUACAUGCUACUGCACCCAGCUAGGUUAAGGUUCUGUAUACUCUGUCUUUCUAAAGCAAUUCCCUGGAAAUUUUCUCAACAUCAACAGAGGAUUGAGCAUCA
B2: chr12:85264020:85264122:+|3pUTR|ENSG00000133640|unk|FALSE|unique (ssRNA)
RNA: GGGAGUUCUACAGUCCGACGAUCCAUAGUAUUUCAGUUACUUUCCACAGCUGUGUUGCUCAAUAAUAGCAUCCAGUGAACUUUAGUAUUUUUUUGUUUUUCCUGUAUUUUAUUAAAAUAUUUCAUCUAGAGAUAACUGAAGUGCAACAGAGGAUUGAGCAUCA
B3: chr1:32196422:32196614:+|3pUTR|ENSG00000084652|msi1|FALSE|unique (ssRNA)
RNA: GGGAGUUCUACAGUCCGACGAUCACAGUUGUUUCUGUGUCCUGUUCUACCCCCACUCCAGUACAUAACUACUAUGUACUGUGUAGAGCCAUUCUAUAUGCUGAAUGUUCUGCUGUUGCAAACUUGCCAGGGUAUUAGCCAGUGCAACAGAGGAUUGAGCAUCA
B4: chr17:67075675:67075776:-|3pUTR|ENSG00000198265|unk|FALSE|unique (ssRNA)
RNA: GGGAGUUCUACAGUCCGACGAUCAUUCCUUAUUUCCAUAGCCAGUCAAGGAUUCUAACGCUGCUUCCAUCUGAUACUCUUCUUAGAUUCUGCAUCAAAUGCUUAUUUUGACUUACAACAAGCUUACUCUUCCUCAGCAUUACACAACAGAGGAUUGAGCAUCA
B5: chr3:31636526:31636632:+|3pUTR|ENSG00000163527|unk|FALSE|unique (ssRNA)
RNA: GGGAGUUCUACAGUCCGACGAUCCAAAAUGUGAUGAGAGCUUCUUGAACCGGUAAACUAGUACAGGUCUGAGAAAGACAUAUUAGAAGAAUCAUUAUACUUCCUUGAAUUAUAUUUAUUUUCAUGUUUCUCUAAUGCAAAGAACAACAGAGGAUUGAGCAUCA
B6: ENSG00000176244:stop:overlap|stop_codon|ENSG00000176244|stop_codon|NA|stop_codon (ssRNA)
RNA: GGGAGUUCUACAGUCCGACGAUCAAGAUGCGACGAGUGCCUAUAUUUCUAAAGCAAAGGAGCUGAUAGAAAAAUACGGAAUUUAGAAUACAGCAUAUGAGGAAUUUUUCCUUUUGAAGACUUCCAAAUGCUAUCAUGACCUAACAACAGAGGAUUGAGCAUCA
B7: chr8:41543231:41543332:+|3pUTR|ENSG00000147536|msi1|total|mutant (ssRNA)
RNA: GGGAGUUCUACAGUCCGACGAUCAAACCAUUAUUAAAUUUCCAUUCUGCAGCAGAAGGCACCUCUGGACGGCUCCCGGCUUGCCGUUUAAUGAAGUAUGUGCUCCCUGCUGUUAACCCGCAGCCCUCCCCAACUCUCCAGCAGCAACAGAGGAUUGAGCAUCA
B8: chr8:41543231:41543332:+|3pUTR|ENSG00000147536|msi1|FALSE|unique (ssRNA)
RNA: B7 RNA with C83U, C84A
B9: chr3:97755980:97756081:+|3pUTR|ENSG00000080224|unk|FALSE|unique (ssRNA)
RNA: GGGAGUUCUACAGUCCGACGAUCUAAUUAAAAAUCUCUUUCCUACCUUUAGUAAUUUGUAGGAUGAACUGUAUGCAUUUAGAUAGAAAUUGCUUUUGUUAAAUUUACAUUUAAACACAUCUUCAUUCACUUAGAGAAGCCAUACAACAGAGGAUUGAGCAUCA
B10: chr4:138171397:138171528:-|3pUTR|ENSG00000151012|msi1|total|mutant (ssRNA)
RNA: GGGAGUUCUACAGUCCGACGAUCAUUAUGGCAAAGAGGAGAGAAAGAAAUUUAUUUUACAUUGACAUUGCAUUGCUUCCCCUCCGAUACCAAUUCCGAUAACAAACACUCAUGCUUUAAUGGAUUAUACCCAGAGCACUUUGACAACAGAGGAUUGAGCAUCA
B11: chr4:138171397:138171528:-|3pUTR|ENSG00000151012|msi1|FALSE|unique (ssRNA)
RNA: B10 RNA with C83U, C84A, C95U, C96A
B12: chr19:33301014:33301115:-|3pUTR|ENSG00000245848|unk|FALSE|unique (ssRNA)
RNA: GGGAGUUCUACAGUCCGACGAUCUCCCUGCGAGGAGGGGAGAAUUCUUGGGGCUGAGCUGGGAGCCCGGCAACUCUAGUAUUUAGGAUAACCUUGUGCCUUGGAAAUGCAAACUCACCGCUCCAAUGCCUACUGAGUAGGGGGCAACAGAGGAUUGAGCAUCA
B13: chr6:53267885:53267986:-|3pUTR|ENSG00000012660|msi1_unk|FALSE|overlapping (ssRNA)
RNA: GGGAGUUCUACAGUCCGACGAUCUUUAAUGUAAAUCUAAUAGUACUUGUAAUUUCUUUCUGCUUAGAAUCUAAAGAUGUGUUUAGAACCUCUUGUUUAAAAAUAAUAGACUGCUUAUCAUAAAAUCACAUCUCACACAUUUGACAACAGAGGAUUGAGCAUCA
B14: chr15:78283234:78283431:-|three_prime_utr|ENSG00000140395|control|control|control (ssRNA)
RNA: GGGAGUUCUACAGUCCGACGAUCUCUCCAGGCUUAUGCUGCAAAGAGAAUGUACGGAUUGAUCAUGACAUUCCUUACCUUCUUAGGCUUGUUUAAAAGAAAUAUAGCAUUUAUUGUAGCAAAGACUUAAAUUUUGUAGAUACACAACAGAGGAUUGAGCAUCA
B15: chr3:62294137:62294238:+|3pUTR|ENSG00000144724|msi1|FALSE|unique (ssRNA)
RNA: GGGAGUUCUACAGUCCGACGAUCUGAGACCCUUUAGUUAUUCUCCAUUAAUGCUUCUUAGUUUGUAAUACCAUACCUCACAGUAGGUAGAAGAAUGAAAACUUCUGCAGGUGUGUAAUUUUGAAACUAGUCCUCUAAAAAUUCCAACAGAGGAUUGAGCAUCA
B16: ENSG00000070961:be:win_5101|3pUTR|ENSG00000070961|bound_else_gene|NA|bound_elsewhere_windowed (ssRNA)
RNA: GGGAGUUCUACAGUCCGACGAUCAUGACCACCAUUGUCUUUGAUACAUUUAUUUUAAUUCUUAAGUGGCCAAAUAACAGAUUAGGUAAAAUGAGAUUACAUGAAAAGGUUCUAAAAUGAUAUAUUUAGAUGCAAUAAUUAACCCAACAGAGGAUUGAGCAUCA
B17: chr16:70160055:70160156:+|3pUTR|ENSG00000090857|msi1|total|mutant (ssRNA)
RNA: GGGAGUUCUACAGUCCGACGAUCUUGUGCUCACCACGAAGGAUGGUCUCUGCCUUCUCUUGUCGGUGUAUGCCAUCUGAACCCCGGAACACAAAGUAUAUUGGCCUCAAACGGAGACCCAGGGUUGCCAGUUUUCCGUGGGCCCAACAGAGGAUUGAGCAUCA
B18: chr12:68660398:68660499:+|3pUTR|ENSG00000127314|msi1|FALSE|unique (ssRNA)
RNA: GGGAGUUCUACAGUCCGACGAUCUUGAGGUGGCCAAAUGUAAACUAAAAGCCUUAAUUAAAGUGGUGCAAUUUUGUAUAACUUAGCAUCAGUAGUUCAAUAAAUUUGGAUUGCCAUGCAAGGGCUUGCAUUAUAAUUACUUGCCAACAGAGGAUUGAGCAUCA
B19: chr4:186588032:186588133:-|3pUTR|ENSG00000083857|msi1|FALSE|unique (ssRNA)
RNA: GGGAGUUCUACAGUCCGACGAUCUUUUUUUACUAUAACCAGGGUUUCAUUCUGUCUUUUUCCACUGAAGUGUGACAUUUUGUUAGUACAUUUCAGUGUAGUCAUUCAUUUCUAGCUGUACAUAGGAUGAAGGAGAGAUCAGAUCAACAGAGGAUUGAGCAUCA
B20: chr1:225496770:225496921:-|3pUTR|ENSG00000154380|msi1|FALSE|unique (ssRNA)
RNA: GGGAGUUCUACAGUCCGACGAUCUUUUUUAAUUGCAGACAGUAAUGCAUGUCACACUAAUAUGUAGUGGCCUUUUCAAGGCCUAGUCCCAGGGAAAACAUUUUGUAGAGUAUAGGGGAGUGGGAGGAAGGGGAGGAAUAAUUUCAACAGAGGAUUGAGCAUCA
B21: chr13:45969211:45969312:-|CDS|ENSG00000123200|unk|FALSE|unique (ssRNA)
RNA: GGGAGUUCUACAGUCCGACGAUCGUCCCUGACCGUACAGAGGUGACAGAAGCAGAGCAUACUGCCACCGCCACGACUCCUGGUAGUACCCCUUCUCCUCUAUCUUCUCUUCUUCCUCCUCCACCGCCUGUGGCUACUGCCACUCAACAGAGGAUUGAGCAUCA
B22: ENSG00000107863:be:win_5851|CDS_3pUTR|ENSG00000107863|bound_else_gene|NA|bound_elsewhere_windowed (ssRNA)
RNA: GGGAGUUCUACAGUCCGACGAUCAAAGCAGAGUUUCAUCCCUGUCUUUAAACUGGGGGUAUGUCCACUCUAGCAAGUAAAAAAACUACUGUUACACGUUCCAGUAACUCUGUCAAUAUUUUCUUGUAUCAGAAUUGUUAUUAUCAACAGAGGAUUGAGCAUCA

Molecular target: T1, UNK ZnF1-6 (called full-length)
Assay: nsRBNS (natural sequence RNA bind-n-seq); RBNS binding buffer (assumed for nsRBNS): 25 mM Tris pH 7.5, 150 mM KCl, 3 mM MgCl2, 0.01% Triton X-100, 500 ug/ml BSA, 20 U/ml SUPERase-In, 4 C; UNK is unkempt and MSI1 is Musashi-1; names of the RNAs are library labels; protein concentration not given here; high values mean tight binding

Compared with B1, B2 is higher in binding signal: 0.494 enrichment R for the first, 10 enrichment R for the second.

Compared with B3, B4 is higher in binding signal: 0.631 enrichment R for the first, 1.05 enrichment R for the second.

First: B5
Second: B6
The binding signal of the first is higher: 1.21 enrichment R for the first, 0.808 enrichment R for the second.

First: B7
Second: B8
The binding signal of the first is lower: 1.48 enrichment R for the first, 11.4 enrichment R for the second.

First: B9
Second: B10
The binding signal of the first is higher: 10.1 enrichment R for the first, 0.489 enrichment R for the second.

Compared with B11, B12 is lower in binding signal: 73.9 enrichment R for the first, 4.16 enrichment R for the second.

First: B13
Second: B14
The binding signal of the first is lower: 10.2 enrichment R for the first, 13.8 enrichment R for the second.

Going from B15 to B16, the binding signal falls from 16.2 enrichment R to 3.73 enrichment R.

Going from B17 to B18, the binding signal rises from 0.469 enrichment R to 0.685 enrichment R.

First: B19
Second: B20
The binding signal of the first is lower: 1.31 enrichment R for the first, 7.59 enrichment R for the second.

First: B21
Second: B22
The binding signal of the first is higher: 1.84 enrichment R for the first, 0.426 enrichment R for the second.
